The values below come from PubChem BioAssay.

Test system in the first assay: not listed separately
As to the kind of experiment: compound binding in COS7 lysate, probe aLAP1, primary screen, cell lysate, small-molecule microarray (AID 1124).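 Also: lysate comes from COS7 cells expressing LAP1 and is applied at 0.3 µg/mL; score merges spot fluorescence near 667 nm with signal-to-noise over triplicate slides.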 As to conditions: probe aLAP1, fluorescence, higher = more signal.
The molecule `NCCCCCCNC(=O)[C@H]1C[C@H]2C(=O)N[C@@H](Cc3ccccc3)C(=O)N2[C@H]1c1ccc(O)cc1` came in with a composite z-score of 0.205. Molecule `O=C1OCC=C[C@H]2OC34C=CCN(Cn5nnc6ccccc65)C(=O)[C@H]3N(CCCCCCO)C(=O)[C@@H]4[C@@H]12` (some centres not stated) came in with a composite z-score of 0.79. `COc1ccc([Si](C)(C)[C@H]2[C@H](CCn3cc([C@H](O)c4ccccc4)nn3)O[C@@]3(C(=O)N(Cc4ccc(N5CCC5=O)cc4)c4ccccc43)[C@@H]2C)cc1` gave a composite z-score of 0.142.

The test system of another assay is Sam68 (KHDRBS1). As to the kind of experiment: Sam68 small-molecule binders, primary screen, biochemical, small-molecule microarray, 635 nm fluorescence (AID 1125).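 Also: score merges 667 nm channel intensity with signal to noise over triplicate slides.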 As to conditions: small-molecule microarray binding, higher = more signal.
`[N-]=[N+]=Nc1ccccc1[C@H]1OC(c2ccc(OCCCO)cc2)=N[C@@]1(CCS(=O)(=O)c1ccccc1)C(=O)N1CCCCC1` returned a composite z-score of 1.3.

In the case of `CN(C)CCCNC(=O)[C@@H]1c2ccccc2C(=O)N(CC23CC4CC(CC(C4)C2)C3)[C@H]1c1ccc(CO)cc1`, the composite z-score was found to be 1.3. For `COC(=O)[C@]1(CCS(=O)(=O)c2ccccc2)N=C(c2ccc(OCCCO)cc2)O[C@@H]1c1ccccc1CN=[N+]=[N-]`, the composite z-score came to 1.29. `O=C(NC1CC1)[C@@H]1c2ccccc2C(=O)N(Cc2ccccc2)[C@H]1c1ccc(CO)cc1` showed a composite z-score of 0.372. Molecule `COC(=O)C1(Cc2ccccc2)C=C2C(=C(c3ccccc3)C(=O)C2C)CN1` (configuration not stated) returned a composite z-score of -0.305.

In the case of `NC(N)=NCc1cn(CCc2c[nH]c3ccccc23)nn1`, the composite z-score came out at 0.714. As to `CC(=O)n1cc(C(O)C2C=CC3C(=O)N(c4ccccc4)C(=O)C3N2Nc2ccccc2)c2ccccc21` (configuration not stated), the composite z-score was determined as 0.897. In turn, `CC(C)C(O)C1C=CC2C(=O)N(C)C(=O)C2N1N(c1ccccc1)c1ccccc1` (configuration not stated) registered a composite z-score of -0.797. The molecule `C=C(CCCC)/C(=C/C[C@@H](OC(C)=O)c1ccc(CO)o1)c1cc(C(=O)OC)ccc1OC` showed a composite z-score of 1.29.
